Test results: PubChem BioAssay (NCATS)
Records with an inconclusive call do not appear. The source made the active and inactive calls. Unless noted, the call rests on the fitted dose curve; in most records, active means well fitted curve in the direction sought with a large enough effect; inconclusive means small, poorly fitted or top-dose-only effect, or another doubt; inactive means no such curve, though single readings can be large; an effect the other way counts as inactive or inconclusive.

Key:
[1] = biological target: Lysosomal acid glucosylceramidase (Homo sapiens) (UniProt P04062); test: Glucocerebrosidase-p2 (AID 348; in the data active means potency below about 10 µM; further: potency means the concentration at half of the fitted maximal effect); details: purified GBA, blue fluorogenic substrate, 40 min
Chain of Lysosomal acid glucosylceramidase (Homo sapiens) (P04062 whole entry, looked up): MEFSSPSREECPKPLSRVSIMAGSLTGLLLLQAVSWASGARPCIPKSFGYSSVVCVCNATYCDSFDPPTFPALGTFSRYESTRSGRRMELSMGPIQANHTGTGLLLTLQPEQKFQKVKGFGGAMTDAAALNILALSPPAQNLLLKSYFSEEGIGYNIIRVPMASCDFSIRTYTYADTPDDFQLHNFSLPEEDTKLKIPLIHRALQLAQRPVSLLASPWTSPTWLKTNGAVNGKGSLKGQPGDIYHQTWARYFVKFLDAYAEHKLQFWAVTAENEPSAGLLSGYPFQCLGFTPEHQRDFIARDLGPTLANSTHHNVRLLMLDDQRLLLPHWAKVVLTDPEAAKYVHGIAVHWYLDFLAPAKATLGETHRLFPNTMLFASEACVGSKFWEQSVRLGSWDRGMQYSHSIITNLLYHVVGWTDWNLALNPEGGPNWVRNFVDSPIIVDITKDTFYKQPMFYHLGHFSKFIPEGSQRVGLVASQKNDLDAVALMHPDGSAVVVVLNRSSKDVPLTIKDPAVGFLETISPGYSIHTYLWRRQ
Outline: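 Compounds titrated from 0.6 nM upwards against 0.2 nM enzyme in pH 5.9 citric acid/KH2PO4, taurocholate, tween-20; blue fluorogenic substrate 80 uM, 40 min room temperature, stopped and read Ex 365/Em 440 for AC50.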

[2] = AP1 Signaling Pathway (AID 357; active means well fitted curve in either direction with a large enough effect, not every such curve was filed as active; further: on the % scale 0 is the no-effect control and ±100 the full control effect); details: ME-180 (cervical carcinoma) AP-1-bla reporter, EGF-induced, beta-lactamase ratio, 5 h; at 7.69 µM (top of the series) unless noted
Outline: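 AP-1-bla ME-180 cells with beta-lactamase reporter under AP-1 response element, stimulated with EC50 EGF; compounds titrated, 5 hours at 37 degrees Celsius. CCF4 read at 460/530 nm ratio; positive and negative modulators judged by AC50.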

[3] = biological target: Cytochrome P450 1A2 (Homo sapiens) (UniProt P05177); test: p450-cyp1a2 (AID 410; calls by dose curve; further: potency means the concentration at half of the fitted maximal effect)
Chain of Cytochrome P450 1A2 (Homo sapiens) (P05177 whole entry, looked up): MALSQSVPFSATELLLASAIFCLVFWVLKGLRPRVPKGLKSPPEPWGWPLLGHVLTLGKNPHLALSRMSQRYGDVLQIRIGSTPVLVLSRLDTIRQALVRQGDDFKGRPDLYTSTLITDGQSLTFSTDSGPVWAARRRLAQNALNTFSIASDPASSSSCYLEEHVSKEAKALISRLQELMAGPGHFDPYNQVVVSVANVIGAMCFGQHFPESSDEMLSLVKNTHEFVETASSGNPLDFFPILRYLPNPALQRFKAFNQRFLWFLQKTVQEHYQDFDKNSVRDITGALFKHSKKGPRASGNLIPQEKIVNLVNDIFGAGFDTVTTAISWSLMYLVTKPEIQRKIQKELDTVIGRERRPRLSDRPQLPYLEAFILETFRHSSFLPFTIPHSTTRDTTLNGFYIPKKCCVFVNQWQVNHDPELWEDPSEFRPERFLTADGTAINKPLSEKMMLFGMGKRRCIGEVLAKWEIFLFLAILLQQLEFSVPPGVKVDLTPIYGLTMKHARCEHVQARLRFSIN
Outline: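 Human CYP1A2 (20nM) demethylated Luciferin-ME at its Km (100uM) in 100mM KPO4. After 10 min compound preincubation, NADPH regeneration ran the reaction 60 min at room temperature. Luciferin was read by luminescence, normalized to 57 uM furafylline.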

[4] = Stat Signaling Pathway (AID 446; active means well fitted curve in either direction with a large enough effect, not every such curve was filed as active;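 further: ME-180 cervical cancer cells given 40 pM IL-6 alongside compound; SIE-controlled beta-lactamase reporter measured as 460/530 nm FRET emission ratio; on the % scale 0 is the no-effect control and ±100 the full control effect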)
Outline: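 IL-6/STAT signaling read in ME-180 cells via an SIE beta-lactamase reporter. Stimulus was 40 pM IL-6 (its AC50) for 5 hrs, so both activation and inhibition register.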

[5] = biological target: Glucocorticoid receptor (Homo sapiens) (UniProt P04150); test: GR-GFP Redistribution (AID 450;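 active means compounds whose dose series gives a full or clear partial fitted curve of increased nuclear translocation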; further: potency means the concentration at half of the fitted maximal effect); details: U2OS GR-GFP nuclear translocation, laser cytometry, 2 h
Chain of Glucocorticoid receptor (Homo sapiens) (P04150 whole entry, looked up, the tested form may be a part): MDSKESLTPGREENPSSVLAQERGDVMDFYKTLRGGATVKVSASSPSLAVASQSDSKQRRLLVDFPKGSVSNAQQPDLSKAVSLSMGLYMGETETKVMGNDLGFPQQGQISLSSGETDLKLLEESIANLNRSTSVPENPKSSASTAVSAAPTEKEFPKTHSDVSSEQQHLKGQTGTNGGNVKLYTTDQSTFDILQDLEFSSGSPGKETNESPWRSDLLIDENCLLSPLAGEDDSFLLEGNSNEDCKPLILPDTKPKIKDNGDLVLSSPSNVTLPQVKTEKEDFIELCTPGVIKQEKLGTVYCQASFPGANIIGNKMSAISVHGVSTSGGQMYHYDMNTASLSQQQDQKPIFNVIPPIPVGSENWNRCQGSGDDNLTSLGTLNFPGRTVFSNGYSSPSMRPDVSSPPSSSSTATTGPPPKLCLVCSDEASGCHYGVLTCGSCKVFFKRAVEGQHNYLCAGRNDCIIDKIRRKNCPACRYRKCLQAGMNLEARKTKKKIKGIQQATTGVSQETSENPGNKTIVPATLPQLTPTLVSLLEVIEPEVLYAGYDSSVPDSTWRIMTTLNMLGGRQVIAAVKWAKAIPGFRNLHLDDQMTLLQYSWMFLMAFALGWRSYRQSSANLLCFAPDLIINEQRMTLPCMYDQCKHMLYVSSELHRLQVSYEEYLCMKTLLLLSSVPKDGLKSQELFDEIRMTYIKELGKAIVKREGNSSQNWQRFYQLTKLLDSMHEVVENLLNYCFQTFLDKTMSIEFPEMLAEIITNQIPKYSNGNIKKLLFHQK

[6] = biological target: Glucocorticoid receptor (Homo sapiens) (UniProt P04150); test: GR-EFC Redistribution (AID 451; calls by dose curve; further: potency means the concentration at half of the fitted maximal effect); details: CHO-K1 GR-EFC translocation, beta-gal luminescence, 2 h
Outline: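 CHO-K1 cells expressing nuclear EA and GR-ED fragments of b-gal; compounds titrated up to 46 uM final, 2 h at 37 C. GR nuclear translocation read as complemented b-gal luminescence after 1 h RT detection.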

[7] = biological target: Mitogen-activated protein kinase 10 (Mus musculus) (UniProt Q61831); test: JNK3 AlphaScreen Assay (AID 530; active means well fitted curve in either direction with a large enough effect, not every such curve was filed as active;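 further: kinase came from lysate of stimulated human HepG2 cells; signal reports phosphorylation of biotinylated GST-cJun 1-79 at Ser73 with 10 µM ATP; on the % scale 0 is the no-effect control and ±100 the full control effect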)
Outline: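 qHTS format: compounds tested as titrations against IL-1beta/TNF-alpha-activated HepG2 lysate JNK3 with biotin-GST-cJun substrate and 10 uM ATP at room temperature. Loss of anti-phospho-cJun AlphaScreen signal indicates inhibition.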

[8] = biological target: Dual specificity protein kinase CLK4 (Homo sapiens) (UniProt Q9HAZ1); test: qHTS Assay for Inhibitors of CDC-like Kinase 4 (Kinase-Glo Assay) (AID 1770); further: nearly all actives have a fitted effect of over 65% in size; further: potency means the concentration at half of the fitted maximal effect
Chain of Dual specificity protein kinase CLK4 (Homo sapiens) (Q9HAZ1 whole entry, looked up): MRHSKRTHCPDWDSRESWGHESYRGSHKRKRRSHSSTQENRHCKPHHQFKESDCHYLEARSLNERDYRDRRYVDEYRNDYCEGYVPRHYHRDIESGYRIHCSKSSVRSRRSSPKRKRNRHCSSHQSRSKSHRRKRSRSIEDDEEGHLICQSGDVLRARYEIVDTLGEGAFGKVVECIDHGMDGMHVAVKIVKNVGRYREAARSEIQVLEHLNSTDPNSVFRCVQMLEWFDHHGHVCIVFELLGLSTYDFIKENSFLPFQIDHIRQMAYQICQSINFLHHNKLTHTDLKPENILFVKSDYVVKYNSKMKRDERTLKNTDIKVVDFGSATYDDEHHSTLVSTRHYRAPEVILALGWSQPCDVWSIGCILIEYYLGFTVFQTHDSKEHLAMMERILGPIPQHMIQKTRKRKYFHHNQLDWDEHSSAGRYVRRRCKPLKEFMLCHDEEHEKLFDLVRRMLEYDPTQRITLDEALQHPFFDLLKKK
Outline: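 25 nM Clk4 with 100 uM RS repeat peptide and 1 uM ATP (final) in Tris pH7.5, 10 mM MgCl2, 4.5 h at room temperature. Remaining ATP measured by Kinase-Glo luciferase luminescence.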

[9] = biological target: Dual specificity protein kinase CLK4 (Homo sapiens) (UniProt Q9HAZ1); test: qHTS Assay for Inhibitors of CDC-like Kinase 4 (ADP-Glo Assay) (AID 1771); further: nearly all actives have a fitted effect of over 70% in size; further: potency means the concentration at half of the fitted maximal effect
Outline: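 Clk4 (25 nM) was incubated 1 hr at room temperature with 100 uM RS repeat peptide and 1 uM ATP in buffer with 2 mM MgCl2, 0.5 mM EGTA, 2.5 mM DTT. ADP formed was quantified by ADP-Glo luminescence.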

[10] = biological target: Dual specificity protein kinase CLK4 (Homo sapiens) (UniProt Q9HAZ1); test: qHTS Assay for Inhibitors of CDC-like Kinase 4 (ADP-FP Assay) (AID 1795); further: nearly all actives have a fitted effect of over 60% in size; further: potency means the concentration at half of the fitted maximal effect
Outline: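 Recombinant Clk4 (6.25 nM) phosphorylated 100 uM RS repeat peptide with 1 uM ATP in 25 mM Tris pH 7.5, 10 mM MgCl2, 0.5 mM EGTA, 2.5 mM DTT, 0.01% Triton X-100 for 1 h. ADP was detected by Transcreener ADP2 competitive fluorescence polarization after 30 min at room temperature.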

[11] = biological target: Ubiquitin carboxyl-terminal hydrolase 1 (Homo sapiens) (UniProt O94782); test: Inhibitors of USP1/UAF1: Pilot qHTS (AID 504865);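 further: rhodamine fluorescence freed from ubiquitin-rhodamine substrate followed over time; top concentration of the series differs between compounds; on the % scale 0 is the no-effect control and ±100 the full control effect; nearly all actives have a fitted effect of over 35% in size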
Chain of Ubiquitin carboxyl-terminal hydrolase 1 (Homo sapiens) (O94782 whole entry, looked up): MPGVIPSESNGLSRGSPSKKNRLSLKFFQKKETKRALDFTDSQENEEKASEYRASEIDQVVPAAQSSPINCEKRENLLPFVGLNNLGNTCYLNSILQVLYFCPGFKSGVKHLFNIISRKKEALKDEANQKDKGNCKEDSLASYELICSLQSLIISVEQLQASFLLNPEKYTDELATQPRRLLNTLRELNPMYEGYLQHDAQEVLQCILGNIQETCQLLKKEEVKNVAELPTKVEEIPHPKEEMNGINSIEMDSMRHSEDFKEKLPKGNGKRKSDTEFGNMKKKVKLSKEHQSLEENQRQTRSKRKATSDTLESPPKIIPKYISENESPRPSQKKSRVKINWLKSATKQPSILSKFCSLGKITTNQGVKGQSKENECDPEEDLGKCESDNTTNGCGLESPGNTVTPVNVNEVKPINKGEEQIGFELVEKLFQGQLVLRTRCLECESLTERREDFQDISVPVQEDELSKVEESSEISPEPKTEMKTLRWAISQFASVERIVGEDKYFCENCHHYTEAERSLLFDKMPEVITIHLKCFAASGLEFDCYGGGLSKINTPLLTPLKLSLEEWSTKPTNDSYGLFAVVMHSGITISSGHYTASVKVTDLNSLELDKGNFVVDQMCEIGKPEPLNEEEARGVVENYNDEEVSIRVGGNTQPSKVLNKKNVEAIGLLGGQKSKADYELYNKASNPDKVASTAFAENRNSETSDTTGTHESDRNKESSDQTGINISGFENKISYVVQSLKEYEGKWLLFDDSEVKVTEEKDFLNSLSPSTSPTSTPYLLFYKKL
Outline: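 USP1/UAF1 complex at 1 nM preincubated 15 min at room temperature with compound, then Ub-Rho substrate added at 150 nM final. Fluorescence (480/540 nm) read kinetically in 50 mM HEPES pH 7.8, 0.5 mM EDTA, 1 mM TCEP, 0.1 mg/ml BSA, 0.01% Tween-20.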

[12] = NFAT Signaling Pathway (AID 444; active means well fitted curve in either direction with a large enough effect, not every such curve was filed as active;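 further: carbachol stimulus at about its EC50 of 1 µM final; on the % scale 0 is the no-effect control and ±100 the full control effect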); details: Jurkat NFAT-bla M1, carbachol, beta-lactamase ratio, 5 h; at 7.69 µM (top of the series) unless noted
Outline: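 Jurkat cells with NFAT-driven β-lactamase reporter and co-expressed M1 receptor, stimulated with carbachol (final 1 uM, ~EC50), compound titration, 5 h at 37 °C. CCF4 loaded 1 h at RT; 460/530 nm ratio gave %activity and AC50.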

[13] = biological target: Cytochrome P450 2D6 (Homo sapiens) (UniProt P10635); test: qHTS Assay for Inhibitors and Substrates of Cytochrome P450 2D6 (AID 891); further: potency means the concentration at half of the fitted maximal effect; nearly all actives have a fitted effect of over 60% in size
Chain of Cytochrome P450 2D6 (Homo sapiens) (P10635 whole entry, looked up): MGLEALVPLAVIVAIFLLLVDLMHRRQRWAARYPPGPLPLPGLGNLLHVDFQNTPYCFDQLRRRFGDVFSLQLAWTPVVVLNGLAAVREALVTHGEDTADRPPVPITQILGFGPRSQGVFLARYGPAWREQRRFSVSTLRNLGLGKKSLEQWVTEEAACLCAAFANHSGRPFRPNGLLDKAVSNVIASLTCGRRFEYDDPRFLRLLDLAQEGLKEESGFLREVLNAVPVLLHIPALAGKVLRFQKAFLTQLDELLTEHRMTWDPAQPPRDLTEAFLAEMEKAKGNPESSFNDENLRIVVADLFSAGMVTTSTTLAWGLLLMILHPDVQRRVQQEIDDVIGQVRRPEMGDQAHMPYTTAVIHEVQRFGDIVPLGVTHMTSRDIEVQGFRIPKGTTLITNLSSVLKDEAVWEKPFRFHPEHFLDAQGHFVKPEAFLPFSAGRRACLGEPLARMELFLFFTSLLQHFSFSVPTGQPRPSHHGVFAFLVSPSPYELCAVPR
Outline: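 Human CYP2D6 (5 nM) with 30 uM Luciferin-ME EGE (at Km) in 100 mM KPO4, compound preincubated 10 min, then NADPH regeneration system for 60 min at room temperature. Luciferin read by luminescence; normalized to 1.43 uM quinidine.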

[14] = biological target: Cytochrome P450 2C19 (Homo sapiens) (UniProt P33261); test: qHTS Assay for Inhibitors and Substrates of Cytochrome P450 2C19 (AID 899); further: potency means the concentration at half of the fitted maximal effect; nearly all actives have a fitted effect of over 60% in size
Chain of Cytochrome P450 2C19 (Homo sapiens) (P33261 whole entry, looked up): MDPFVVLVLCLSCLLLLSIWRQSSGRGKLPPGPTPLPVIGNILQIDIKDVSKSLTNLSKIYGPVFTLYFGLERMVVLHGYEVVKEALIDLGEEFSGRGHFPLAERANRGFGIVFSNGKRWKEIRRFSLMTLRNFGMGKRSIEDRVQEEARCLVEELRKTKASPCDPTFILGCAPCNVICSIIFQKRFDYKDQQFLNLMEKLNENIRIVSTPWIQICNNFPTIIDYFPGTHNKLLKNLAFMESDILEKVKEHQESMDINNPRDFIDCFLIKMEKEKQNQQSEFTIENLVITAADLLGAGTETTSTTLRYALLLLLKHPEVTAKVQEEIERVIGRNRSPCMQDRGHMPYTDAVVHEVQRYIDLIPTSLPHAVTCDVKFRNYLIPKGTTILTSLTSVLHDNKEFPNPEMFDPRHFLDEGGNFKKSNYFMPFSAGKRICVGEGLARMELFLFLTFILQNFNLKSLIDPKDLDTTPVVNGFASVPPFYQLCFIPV
Outline: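 5 nM human CYP2C19 with 10uM Luciferin-H EGE (at KM) in 50mM KPO4, compound preincubated 10 min at 37C, then NADPH regeneration for 60 min at 37C. Luciferin read by luminescence after detection reagent; normalized to 57uM ketoconazole as full inhibition.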

COc1ccc(Oc2ncc3nc(-c4cccc(C#N)c4)c(=O)n(CCC#N)c3n2)cc1
inactive: Potency [1] > 11.4 µM | activity change, negative = inhibition [2] -20.3% | outcome [4] | Potency [5] > 9.22 µM | Potency [6] > 46 µM | Potency [7] | Potency [8] | Potency [9] | Potency [10] | Potency [11]
active: Potency [3] 25.1 µM

c1ccc(CNc2nc(-c3cccnc3)nc3ccccc23)cc1
active: Potency [3] 0.398 µM | Potency [13] 15.8 µM | Potency [14] 15.8 µM | Potency [8] 7.08 µM | Potency [9] 11.2 µM | Potency [10] 5.01 µM
inactive: Potency [1] > 11.4 µM | activity change, negative = inhibition [2] -20.2% | activity change, negative = inhibition [12] -17.2% | outcome [4] | Potency [5] > 46 µM | Potency [6] > 46 µM | Potency [7]
